According to PubChem BioAssay AID624330 (Southern Research Specialized Biocontainment Screening …, 2012):
Among all 340,000 compounds or so, about 2,100 (0.62%) were called active.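 Rule for the calls: active = first-screen hits whose inhibition reached a set limit at any dose in the follow-up dose series; inconclusive = inhibition above the set first-screen limit but never retested; inactive = the rest.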 Only a sample is shown. Results with a measured potency or affinity are listed apart.

Target: Rac GTPase-activating protein 1 (Homo sapiens) (UniProt Q9H0H5)
Sequence (Q9H0H5 whole entry, looked up): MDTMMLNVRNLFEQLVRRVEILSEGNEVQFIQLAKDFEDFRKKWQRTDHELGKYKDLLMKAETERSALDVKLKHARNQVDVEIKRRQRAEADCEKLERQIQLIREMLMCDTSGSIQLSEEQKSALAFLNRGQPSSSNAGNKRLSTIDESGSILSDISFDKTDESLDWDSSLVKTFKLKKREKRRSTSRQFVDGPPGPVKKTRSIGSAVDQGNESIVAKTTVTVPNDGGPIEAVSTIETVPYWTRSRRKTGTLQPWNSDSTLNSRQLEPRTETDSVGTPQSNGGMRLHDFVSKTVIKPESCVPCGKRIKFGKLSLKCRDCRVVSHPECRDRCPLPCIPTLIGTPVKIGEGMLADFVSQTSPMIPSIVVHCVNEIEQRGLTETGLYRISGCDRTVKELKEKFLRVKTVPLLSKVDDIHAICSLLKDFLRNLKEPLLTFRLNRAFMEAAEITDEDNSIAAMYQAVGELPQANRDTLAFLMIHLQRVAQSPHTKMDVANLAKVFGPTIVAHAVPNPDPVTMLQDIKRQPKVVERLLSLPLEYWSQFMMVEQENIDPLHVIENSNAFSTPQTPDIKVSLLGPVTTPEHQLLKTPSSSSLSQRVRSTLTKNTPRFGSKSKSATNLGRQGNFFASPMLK
Assay: blockers of MgcRacGAP-driven Rac1 GTP hydrolysis – biochemical, ADP Hunter fluorescence, primary and confirmatory, confirmation (AID 624330);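 note: fluorescence reports GDP produced by GAP-driven GTP hydrolysis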
Details: MgcRacGAP-stimulated Rac1 GTP hydrolysis, at 30 µM, hits give high values, GST-tagged Rac1 F28L mutant substrate

inhibition, inactive:
CC(C)Cn1c(=O)c(-[n+]2ccccc2)c([O-])c2ccccc21 12.6%
O=C(OCc1ccccc1)N1CCC2CC1c1cc(Cl)ccc12 (configuration not stated) 2.05%
Cc1nn(-c2ncc(C(F)(F)F)cc2Cl)c(=O)n1-c1ccccc1Cl 5.45%
CCCS(=O)(=O)NCc1cn2cccc(C)c2n1 4.87%
CC(=O)N1CCN(c2ccc([N+](=O)[O-])c(NCC3CCCO3)c2)CC1 (configuration not stated) 7.45%
COc1cc(C(=O)OCn2nnc3ccccc3c2=O)cc(OC)c1OC 5.8%
COc1ccc(NC(=O)c2noc3c2CCC3)cc1 14.6%
COc1ccc(C2C3=C(CC(C)(C)CC3=O)Oc3ncn4nc(-c5cccnc5)nc4c32)cc1 (configuration not stated) 1.38%
O=C(CCCc1c[nH]c2ccccc12)N[C@@H](Cc1c[nH]c2ccccc12)C(=O)O 9.15%
COc1cccc(CNC(=O)C2CCCN(S(C)(=O)=O)C2)c1 (configuration not stated) -2.27%
CC(C)(C)c1nc2ccc(NS(=O)(=O)c3ccc(F)c(F)c3F)cc2[nH]1 -2.67%
CS(=O)(=O)Nc1ccc(C(=O)Nc2ccccc2Sc2ccccc2)cc1 9.8%
Cc1nc(CN(C)Cc2nc(Cc3cccc(F)c3)no2)cs1 5.6%
O=S(=O)(NC(=NC1CCCCC1)c1ccccc1)c1ccccc1 4.1%
Cc1ncsc1CCC(=O)N1CCCC(Nc2ccc(C(C)C)cc2)C1 (configuration not stated) 5.76%
Cc1ccc(NC2CCCN(C(=O)CCc3scnc3C)C2)cc1C (configuration not stated) 10.7%
COc1ccc(CCC(=O)N2CCCC(Nc3ccc(OC)cc3)C2)cc1 (configuration not stated) -28.9%
COc1ccc(CCC(=O)N2CCCC(Nc3ccccc3)C2)cc1OC (configuration not stated) 3.2%
Cc1ccc(NC2CCCN(C(=O)CCc3cn[nH]c3)C2)cc1C (configuration not stated) 14.1%
CC(C)c1ccc(NC2CCCN(C(=O)CCc3cn[nH]c3)C2)cc1 (configuration not stated) 11.8%
O=C(CCc1ccccc1)N1CCCC(Nc2ccc(F)cc2)C1 (configuration not stated) 5.33%
COc1ccc(NC2CCCN(C(=O)CCc3cccc(Cl)c3)C2)cc1 (configuration not stated) -4.43%
Cc1ccc(NC(=O)C2CCCN(C(=O)NCc3ccccc3)C2)c(C)c1 (configuration not stated) 5.67%
CCOC(=O)CCCn1c(C)nc(=O)c(-c2ccccc2)c1C -2.8%
CCCCCCC(=O)OCC(=O)c1ccc2c(c1)NC(=O)CO2 4%
COc1ccccc1NC(=S)N(CCN(C)C)C(C)c1ccncc1 (configuration not stated) 4.01%
O=S1(=O)N[C@@H](CC2CCCCC2)COc2cc(Br)ccc21 6.23%
